Results published in PubChem BioAssay AID682 (University of Pittsburgh Molecular Library Screening Center, 2007).
This is one part of the list. A number with no mark means an inactive call. Cut-off read from the data, not from the text of the source: active = EC50 below about 30 µM; inactive = the rest.

Experiment: H2O2 producers via compound redox cycling – biochemical, 0.5 mM DTT, Cdc25B catalytic domain, artefact control, dose response (AID 682)
Settings: cell-free redox cycling H2O2 generation

| Structure (SMILES) | EC50 |
| --- | --- |
| c1ccc(CSc2nnc(-c3ccco3)c(-c3ccco3)n2)cc1 | > 50 µM |
| COc1cccc2c(C)c(C(=O)O)[nH]c12 | > 50 µM |
